This is an account of results in PubChem BioAssay AID1004 (SRMLSC, 2008).

The structures appear in SMILES notation. Values without a mark were called inactive.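 The calls were made as follows: active = viability at 10 µM of 29.74% or lower, 3 SD below the compound median; inactive = the rest.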

The experiment in a line: viability of HCT116 lacking mutant beta-catenin – cell-based, DP diverse set, validation, pilot screen (AID 1004). The conditions noted are these: HCT116 (mutant beta-catenin deleted) viability, CellTiter-Glo, 60 h; at 10 µM; stronger effect = lower value. Background: In ATP-based viability assays light output follows the ATP content of the culture.
`O=c1[nH]cnc2ccccc12`: the viability was 98.6%. In the case of `C=C1CC[C@H](O)C/C1=C/C=C1\CCC[C@]2(C)[C@@H]([C@H](C)CCCC(C)C)CC[C@@H]12` it was 104%. In the case of `CC[n+]1c(-c2ccccc2)c2cc(N)ccc2c2ccc(N)cc21` it was 51.3%; in that of `CC(C)C[C@H]1C(=O)N2CCC[C@H]2[C@]2(O)O[C@](NC(=O)[C@@H]3C=C4c5cccc6[nH]c(Br)c(c56)C[C@H]4N(C)C3)(C(C)C)C(=O)N12`, 89.9%. To `Nc1nc2ncc(CNc3ccc(C(=O)NC(CCC(=O)O)C(=O)O)cc3)nc2c(=O)[nH]1` (stereo not drawn) belongs 95.3%; to `COc1cc(CNC(=O)CCCC/C=C/C(C)C)ccc1O`, 95.2%. Take `O=C(c1ccccc1)c1ccccc1`: the viability is 97.8%. In the case of `CC(C)CC(=O)N[C@H](C(=O)N[C@H](C(=O)N[C@@H](CC(C)C)[C@@H](O)CC(=O)N[C@@H](C)C(=O)N[C@@H](CC(C)C)[C@@H](O)CC(=O)O)C(C)C)C(C)C` it was 100%; in that of `O=C1OC(c2cc(I)c(O)c(I)c2)(c2cc(I)c(O)c(I)c2)c2ccccc21`, 97.5%.

Regarding `COc1ccc2cc([C@H](C)C(=O)O)ccc2c1`, the viability is 96.8%. Turning to `COC(=O)C1=C(C)NC(C)=C(C(=O)OCCNCc2ccccc2)C1c1cccc([N+](=O)[O-])c1` (stereo not drawn), the viability is 79.3%. On to `CC[N+](CC)(CC)CC(=O)Nc1c(C)cccc1C`, for which the viability was 101%. To `COc1ccc2cc1Oc1ccc(cc1)C[C@H]1c3c(cc4c(c3Oc3cc5c(cc3OC)CCN(C)[C@@H]5C2)OCO4)CCN1C` belongs 66.6%.

Broadly, the viability is a read-out of living cells in per cent, often relative to untreated cells.
